Test results from PubChem BioAssay (NCI).
About 79,000 compounds went through this panel and 15% of them were active in at least one assay; those are over-represented in the sample as a whole. Rule as the data show it: active = growth inhibition above about 70%; inactive = the rest.

What was measured:
[1] = NCI Yeast Anticancer Drug Screen. Data for the rad50 strain (AID 155);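 also: 0% = growth of vehicle-only cultures of the same strain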; settings: S. cerevisiae rad50 strain growth inhibition; at 50.0 µM; hits give high values
How it was run: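 Readout: growth inhibition relative to vehicle-treated cultures. Compound exposure was carried out in a genetically defined yeast strain deficient in DNA damage repair.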

[2] = NCI Yeast Anticancer Drug Screen. Data for the mec2-1 strain (AID 157); settings: S. cerevisiae mec2-1 strain, at 50.0 µM, hits give high values
How it was run: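 Growth inhibition is read against vehicle-treated controls after compound exposure of the mec2-1 yeast strain, which is defective in DNA damage repair or cell cycle control.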

[3] = NCI Yeast Anticancer Drug Screen. Data for the sgs1 mgt1 strain (AID 161);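 also: 0% = growth of cultures given vehicle only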; settings: S. cerevisiae sgs1 mgt1 strain, at 50.0 µM, hits give high values
How it was run: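 This yeast growth screen uses a strain with defined DNA-repair lesions; compound-treated growth is compared with vehicle-treated growth.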

[4] = NCI Yeast Anticancer Drug Screen. Data for the cln2 rad14 strain (AID 165);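 also: 0% = growth equal to vehicle treated cultures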; settings: S. cerevisiae cln2 rad14 strain, at 50.0 µM, hits give high values
How it was run: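 Growth inhibition, relative to vehicle-treated controls, is the read-out. The test organism is a yeast strain with defined genetic alterations, cln2 rad14.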

[5] = NCI Yeast Anticancer Drug Screen. Data for the bub3 strain (AID 167); settings: S. cerevisiae bub3 mutant strain, at 50.0 µM, hits give high values
How it was run: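 Readout: yeast growth inhibition, expressed relative to vehicle-only wells. The test organism is a mutant strain from a panel with lesions in DNA repair or checkpoint genes.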

[6] = NCI Yeast Anticancer Drug Screen. Data for the mlh1 rad18 strain (AID 175); settings: S. cerevisiae mlh1 rad18 strain growth inhibition; at 50.0 µM; hits give high values
How it was run: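 Cells of a genetically altered yeast strain, deficient in DNA damage repair, were treated with compound. Their growth was then compared with that of vehicle-treated cultures to give inhibition.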

Measured: growth inhibition

CCCC(C)(C)CO
inactive: [1] 1.75% | [2] 1.35% | [3] -1.85% | [4] 5.6% | [5] 9.3% | [6] 5.75%

Nc1cc(OCc2ccccc2)ncn1
inactive: [1] 10.6% | [2] 11% | [3] 3.75% | [4] -11.6% | [5] -1.05% | [6] 20.9%

C=CCSc1ccc(Cl)cc1[N+](=O)[O-]
inactive: [1] 18.8% | [2] -3.4% | [3] 6.05% | [4] -8.45% | [5] 4% | [6] 0.3%

CN(C)c1cc2ccccc2oc1=O
inactive: [1] 5.3% | [2] -0.75% | [3] -2% | [4] -5.75% | [5] 9% | [6] 6.45%

COc1ccc(/C=N/Nc2nc(C)c(C)s2)cc1
inactive: [1] 30.9% | [2] 18.4% | [3] 53.4% | [4] 11.4% | [5] 7.35% | [6] 55.8%

O=c1cc(-c2ccccc2)oc2c(N=Nc3ccccc3)ccc(O)c12
inactive: [1] 33.8% | [2] -14.8% | [3] 22.9% | [4] 25.4% | [5] 22.4% | [6] -11.5%

Fc1ccc2nncc(/C=C/c3ccccn3)c2c1
inactive: [1] 41.8% | [2] -3.55% | [3] 4.2% | [4] -16.9% | [5] 24.2% | [6] 19.4%

CCOC(=O)OCCOCCOC(=O)OCC
inactive: [1] -2.25% | [2] -14.2% | [3] -30.8% | [4] 19.2% | [5] -2.65% | [6] 25.8%

COc1cc(CC2COC(=O)[C@@H]2Cc2ccc(O)c(OC)c2)ccc1O (stereo not given in full)
inactive: [1] -29.7% | [2] -18.9% | [3] -23.4% | [4] 1.25% | [5] 6.55% | [6] 3.1%

NC(=O)N/N=C/c1ccc2c(c1)OCO2
inactive: [1] 20.1% | [2] -7.9% | [3] 0% | [4] 8.45% | [5] -0.15% | [6] 13.8%

COC1=C(N=[N+]=[N-])C(=O)c2ccccc2C1=O
inactive: [1] 38% | [2] 8.95% | [3] 7.25% | [4] -34.2% | [5] -6.8% | [6] 16.1%

CC(C)=CCC/C(C)=C/CC/C(C)=C/C1CCC(=O)C1(C)C (stereo not given)
inactive: [1] 5% | [2] -38.4% | [3] -43.2% | [4] -16.6% | [5] -33.3% | [6] -8.35%

C#CC(C)(CC)OC(C)=O (stereo not given)
inactive: [1] 44.3% | [2] -16.4% | [3] 7.6% | [4] -23% | [5] 19.9% | [6] 20.3%

Nc1cc(Cl)c(N(CCO)C2=NCCN2)c(Cl)c1
inactive: [1] 3.8% | [2] -3.25% | [3] 3.05% | [4] -12.2% | [5] 1.3% | [6] -5.75%

Cn1c(=O)c2c(ncn2CCNC(c2ccccc2)c2ccc(Br)cc2)n(C)c1=O (stereo not given)
inactive: [1] 4.55% | [2] 1.55% | [3] 11.3% | [4] -35.3% | [5] 24.1% | [6] 13.6%

COC(C)CCOC(=O)COc1ccccc1 (stereo not given)
inactive: [1] 17.8% | [2] -10% | [3] 8.35% | [4] -11.3% | [5] 13.8% | [6] 8.3%

COC(=O)c1ccc(O)c(CN(C)C)c1
inactive: [1] 26.6% | [2] -10.6% | [3] 6.6% | [4] 3.4% | [5] -15.1% | [6] 18.8%

CSc1ccc(NC(=O)c2ccc(C(=O)Nc3ccc(SC)cc3)cc2)cc1
inactive: [1] -17.5% | [2] -10.7% | [3] -12.6% | [4] -14.9% | [5] -1.95% | [6] -26.7%

CC(=O)[C@H]1[C@H](C)C[C@H]2[C@@H]3CCC4=CC(=O)CC[C@]4(C)[C@@]3(F)C(=O)C[C@@]21C
inactive: [1] -5.45% | [2] 1.2% | [3] -3.3% | [4] -28.4% | [5] 6% | [6] 4%

CSc1nc(NC2OCC(OC(C)=O)C(OC(C)=O)C2OC(C)=O)c(N=CC=Nc2c(NC3OCC(OC(C)=O)C(OC(C)=O)C3OC(C)=O)nc(SC)[nH]c2=O)c(=O)[nH]1 (stereo not given)
inactive: [1] 11.8% | [2] -7.9% | [3] -0.35% | [4] 7.15% | [5] -1.65% | [6] 8.25%
